Measurements as given in PubChem BioAssay (NCI).
Where “and” joins values, the source holds several entries; their conditions need not be identical. Identical values can stand only once. About 79,000 compounds went through this panel and 15% of them were active in at least one assay; those are over-represented in the sample as a whole. The source holds several records for some structures; these can differ, active in one and inactive in another. Calls of active or inactive are those of the source. No stated cut-off is given here; in the data, active means growth inhibition above about 70%; inactive means the rest.

Tests used:
[1] = NCI Yeast Anticancer Drug Screen. Data for the rad52 strain (AID 147);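 further: 0% = growth of vehicle-treated control cultures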; conditions: S. cerevisiae rad52 mutant growth inhibition, stronger effect = higher value
Procedure, shortened: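 Here a repair-compromised yeast strain receives each compound; its growth is then quantified and normalised to vehicle-only controls.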

[2] = NCI Yeast Anticancer Drug Screen. Data for the wt1 strain (AID 149);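 further: 0% = growth of vehicle-treated wt1 cultures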; conditions: S. cerevisiae wt1 strain (SPY 50644) growth inhibition, stronger effect = higher value
Procedure, shortened: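 wt1 yeast, compound-treated; % growth inhibition vs vehicle control.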

[3] = NCI Yeast Anticancer Drug Screen. Data for the rad50EPP+ strain (AID 151);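 further: 0% = growth of vehicle-treated control cultures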; conditions: S. cerevisiae rad50 mutant strain, stronger effect = higher value
Procedure, shortened: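 Read-out is yeast growth inhibition relative to vehicle; cells used were the rad50EPP+ strain.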

[4] = NCI Yeast Anticancer Drug Screen. Data for the rad50 strain (AID 155);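 further: 0% = growth of vehicle-only cultures of the same strain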; conditions: S. cerevisiae rad50 strain growth inhibition, stronger effect = higher value
Procedure, shortened: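 Genetically altered yeast (DNA repair pathway); compound treatment; growth inhibition vs vehicle ctrl.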

[5] = NCI Yeast Anticancer Drug Screen. Data for the mec2-1 strain (AID 157); conditions: S. cerevisiae mec2-1 strain, stronger effect = higher value
Procedure, shortened: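 Using mec2-1 yeast: add compound, measure growth, express inhibition versus vehicle-treated cultures.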

[6] = NCI Yeast Anticancer Drug Screen. Data for the rad14 strain (AID 159);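 further: 0% = growth of vehicle-treated control cultures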; conditions: S. cerevisiae rad14 strain growth inhibition, stronger effect = higher value
Procedure, shortened: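 Test compounds were applied to a repair-deficient yeast strain. Its growth was then compared with that of cultures given vehicle alone, and inhibition was expressed relative to those controls.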

[7] = NCI Yeast Anticancer Drug Screen. Data for the sgs1 mgt1 strain (AID 161);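 further: 0% = growth of cultures given vehicle only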; conditions: S. cerevisiae sgs1 mgt1 strain, stronger effect = higher value
Procedure, shortened: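 This yeast growth screen uses a strain with defined DNA-repair lesions; compound-treated growth is compared with vehicle-treated growth.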

[8] = NCI Yeast Anticancer Drug Screen. Data for the CLN2oe strain (AID 163);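 further: 0% = growth of vehicle-only control cultures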; conditions: S. cerevisiae CLN2oe strain, stronger effect = higher value
Procedure, shortened: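 Whole-cell yeast growth assay. A strain engineered for altered cell-cycle control received compound, and inhibition relative to vehicle-treated cultures was recorded.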

[9] = NCI Yeast Anticancer Drug Screen. Data for the cln2 rad14 strain (AID 165);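 further: 0% = growth equal to vehicle treated cultures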; conditions: S. cerevisiae cln2 rad14 strain, stronger effect = higher value
Procedure, shortened: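 Yeast strain cln2 rad14, bearing defects in cell cycle control and DNA repair, serves as the test system; values reflect growth inhibition compared with vehicle.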

[10] = NCI Yeast Anticancer Drug Screen. Data for the bub3 strain (AID 167); conditions: S. cerevisiae bub3 mutant strain, stronger effect = higher value
Procedure, shortened: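 Yeast carrying a defined mutation is treated with each compound, and growth is compared with that of vehicle-exposed cells to give inhibition.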

[11] = NCI Yeast Anticancer Drug Screen. Data for the wt2 strain (AID 169);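 further: 0% = growth of vehicle-treated yeast cultures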; conditions: S. cerevisiae wt2 strain growth inhibition, stronger effect = higher value
Procedure, shortened: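 Treated yeast vs. vehicle-treated yeast: growth inhibition determined.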

[12] = NCI Yeast Anticancer Drug Screen. Data for the mlh1 strain (AID 171);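 further: 0% = growth of vehicle-treated control cultures of the same strain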; conditions: S. cerevisiae mlh1 strain growth inhibition, stronger effect = higher value
Procedure, shortened: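 A yeast strain with a defined genetic lesion serves as the test organism. Cultures receive compound or vehicle, and growth is measured.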

[13] = NCI Yeast Anticancer Drug Screen. Data for the sgs1 strain (AID 173);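 further: 0% = growth of vehicle-only control cultures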; conditions: S. cerevisiae sgs1 mutant, stronger effect = higher value
Procedure, shortened: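 A genetically defined yeast mutant is incubated with the test compound, and its growth is compared to that of the same strain given vehicle.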

[14] = NCI Yeast Anticancer Drug Screen. Data for the mlh1 rad18 strain (AID 175); conditions: S. cerevisiae mlh1 rad18 strain growth inhibition, stronger effect = higher value
Procedure, shortened: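 Steps: expose repair-defective yeast to compound; measure growth; express inhibition against vehicle-treated controls.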

[15] = NCI Yeast Anticancer Drug Screen. Data for the rad18 strain (AID 177); conditions: S. cerevisiae rad18 mutant growth inhibition, stronger effect = higher value
Procedure, shortened: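 Measured value is growth inhibition of a yeast strain bearing a DNA repair alteration, referenced to vehicle-treated cells.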

[16] = NCI Yeast Anticancer Drug Screen. Data for the mgt1 strain (AID 153); conditions: S. cerevisiae mgt1 mutant growth inhibition, stronger effect = higher value
Procedure, shortened: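 Measured: inhibition of mgt1 yeast growth by compound, normalized to vehicle-treated cultures.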

[17] = at 5.0 µM (retest, dose inferred, filed as 0.5)
[18] = at 50.0 µM (retest, dose inferred, filed as 5.0)

Measured: growth inhibition

CN(C)c1ccc(/C=C/c2ccnc3ccccc23)cc1N
5% (inactive) and 89% (active): [10]; [18]
81.6% (active) and -6.75% (inactive): [10]; at 50.0 µM
-13% (inactive) and 77% (active): [4]; [18]
43% (inactive) and 95% (active): [7]; [18]
inactive: [1]; at 1.2 µM -6% | [1]; at 3.7 µM -8% | [1]; at 11.0 µM -10% | [1]; at 33.0 µM -5% | [1]; at 100.0 µM 5% | [2]; at 1.2 µM -2% | [2]; at 3.7 µM -4% | [2]; at 11.0 µM -9% | [2]; at 33.0 µM -15% | [2]; at 100.0 µM -7% | [3]; at 1.2 µM -7% | [3]; at 3.7 µM -4% | [3]; at 11.0 µM 5% | [3]; at 33.0 µM 29% | [3]; at 100.0 µM 56% | [4]; at 1.2 µM -5% | [4]; at 3.7 µM -10% | [4]; [17] -25% and -10% | [4]; at 11.0 µM -13% | [4]; at 33.0 µM 5% | [4]; at 50.0 µM 2.85% and -9.8% | [4]; at 100.0 µM 17% | [5]; at 1.2 µM -6% | [5]; at 3.7 µM -6% | [5]; [17] -1% and 4% | [5]; at 11.0 µM -7% | [5]; at 33.0 µM -4% | [5]; at 50.0 µM 32.1% and -2.55% | [5]; at 100.0 µM 14% | [6]; at 1.2 µM -7% | [6]; at 3.7 µM -7% | [6]; at 11.0 µM -8% | [6]; at 33.0 µM 3% | [6]; at 100.0 µM 17% | [7]; [17] -8% and -6% | [7]; at 50.0 µM 64.8% and 1.25% | [8]; at 1.2 µM -1% | [8]; at 3.7 µM -5% | [8]; at 11.0 µM -19% | [8]; at 33.0 µM -16% | [8]; at 100.0 µM -4% | [9]; [17] -6% and -8% | [9]; [18] 7% and 40% | [9]; at 50.0 µM -28.1% and -22.4% | [10]; at 1.2 µM -5% | [10]; at 3.7 µM -5% | [10]; [17] 3% and -7% | [10]; at 11.0 µM -8% | [10]; at 33.0 µM -6% | [10]; at 100.0 µM 20% | [11]; at 1.2 µM -5% | [11]; at 3.7 µM -8% | [11]; at 11.0 µM -10% | [11]; at 33.0 µM 6% | [11]; at 100.0 µM 52% | [12]; at 1.2 µM -3% | [12]; at 3.7 µM -3% | [12]; at 11.0 µM -1% | [12]; at 33.0 µM 7% | [12]; at 100.0 µM 42% | [13]; at 1.2 µM -3% | [13]; at 3.7 µM -2% | [13]; at 11.0 µM -3% | [13]; at 33.0 µM 20% | [13]; at 100.0 µM 64% | [14]; [17] -12% and 5% | [15]; at 1.2 µM -4% | [15]; at 3.7 µM -3% | [15]; at 11.0 µM -8% | [15]; at 33.0 µM 11% | [15]; at 100.0 µM 32%
-6% (inactive) and 94% (active): [5]; [18]
81.8% (active) and 0.6% (inactive): [14]; at 50.0 µM
13% (inactive) and 97% (active): [14]; [18]

CC(=O)[O-].O=C([CH-]C(=O)c1ccccc1)c1ccccc1.O=C([CH-]C(=O)c1ccccc1)c1ccccc1.[Sm+3]
active: [1]; at 11.0 µM 80% | [1]; at 33.0 µM 97% | [1]; at 100.0 µM 98% | [2]; at 33.0 µM 98% | [2]; at 100.0 µM 97% | [3]; at 3.7 µM 70% | [3]; at 33.0 µM 70% | [3]; at 100.0 µM 79% | [16]; at 33.0 µM 98% | [16]; at 100.0 µM 98% | [6]; at 11.0 µM 97% | [6]; at 33.0 µM 99% | [6]; at 100.0 µM 98% | [8]; at 33.0 µM 97% | [8]; at 100.0 µM 97% | [11]; at 33.0 µM 98% | [11]; at 100.0 µM 98% | [12]; at 11.0 µM 70% | [12]; at 33.0 µM 98% | [12]; at 100.0 µM 99% | [15]; at 33.0 µM 98% | [15]; at 100.0 µM 97%
inactive: [1]; at 1.2 µM 4% | [1]; at 3.7 µM -2% | [2]; at 1.2 µM 4% | [2]; at 3.7 µM 4% | [2]; at 11.0 µM 25% | [3]; at 1.2 µM 35% | [3]; at 11.0 µM 52% | [16]; at 1.2 µM 0% | [16]; at 3.7 µM 6% | [16]; at 11.0 µM 50% | [6]; at 1.2 µM 6% | [6]; at 3.7 µM 7% | [8]; at 1.2 µM -3% | [8]; at 3.7 µM 6% | [8]; at 11.0 µM 45% | [11]; at 1.2 µM 1% | [11]; at 3.7 µM 8% | [11]; at 11.0 µM 65% | [12]; at 1.2 µM 3% | [12]; at 3.7 µM 8% | [15]; at 1.2 µM 5% | [15]; at 3.7 µM 12% | [15]; at 11.0 µM 43%

O=C1OC2C(O)COC2(OCc2c[nH]c3ccccc23)C1O (stereo not drawn) (tested in a mixture with another compound)
inactive: [1]; at 1.2 µM -2% | [1]; at 3.7 µM -1% | [1]; at 11.0 µM 1% | [1]; at 33.0 µM 24% | [2]; at 1.2 µM -1% | [2]; at 3.7 µM -1% | [2]; at 11.0 µM 0% | [2]; at 33.0 µM 12% | [3]; at 1.2 µM -5% | [3]; at 3.7 µM 3% | [3]; at 11.0 µM 7% | [3]; at 33.0 µM 14% | [3]; at 100.0 µM 15% | [4]; at 1.2 µM 2% | [4]; at 3.7 µM 5% | [4]; [17] 1% | [4]; at 11.0 µM 19% | [4]; at 33.0 µM 26% | [4]; [18] 15% | [4]; at 50.0 µM 66.4% | [5]; at 1.2 µM 0% | [5]; at 3.7 µM 1% | [5]; [17] -3% | [5]; at 11.0 µM 1% | [5]; at 33.0 µM 12% | [5]; [18] 22% | [5]; at 50.0 µM 49.1%
active: [1]; at 100.0 µM 84% | [2]; at 100.0 µM 88% | [4]; at 100.0 µM 95%
